In PubChem BioAssay (EPA / NIEHS):
Inconclusive results are not listed. Calls of active or inactive are those of the source. How the source made its calls: active means hit-call score of the fitted dose curve at least 0.9, where 1 is the maximum; inconclusive means response in the unintended direction; inactive means score below 0.9.

How the values were obtained:
[1] = Tanguay_ZF_120hpf_EYE_legacy: (Legacy) Oregon State University Tanguay Lab 120 Hour Post-fertilization zebrafish Assay for Eye Malformation (AID 2283636);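 further: binary presence or absence of eye malformation scored by brightfield in 120 hpf larvae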
Summary of the method: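 Dechorionated Tropical 5D zebrafish embryos, one per well from 6 hpf, static exposure to 120 hpf at 28C, 0.64% DMSO. Eye malformation scored present/absent by brightfield; dead embryos not scored.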

[2] = Tanguay_ZF_120hpf_SNOU_legacy: (Legacy) Oregon State University Tanguay Lab 120 Hour Post-fertilization zebrafish Assay for Snout Malformation (AID 2283637)
Summary of the method: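 Dechorionated tropical 5D wild-type zebrafish embryos exposed statically from 6 to 120 hpf at 28C, one per well, in 0.64% DMSO. Snout malformation scored as present/absent by brightfield at 120 hpf; dead embryos not scored.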

[3] = Tanguay_ZF_120hpf_JAW_legacy: (Legacy) Oregon State University Tanguay Lab 120 Hour Post-fertilization zebrafish Assay for Jaw Malformation (AID 2283638);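 on AC50: active means more embryos with jaw malformation than DMSO controls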
Summary of the method: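 Wild-type 5D embryos, chorion removed at 4 hpf, dosed singly from 6 hpf; 28C static, sealed, foil-covered, to 120 hpf. Endpoint: jaw defect yes/no (brightfield); mortality excludes scoring.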

[4] = Tanguay_ZF_120hpf_OTIC_legacy: (Legacy) Oregon State University Tanguay Lab 120 Hour Post-fertilization zebrafish Assay for Otic Vesicle Malformation (AID 2283639)
Summary of the method: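 Tropical 5D wild-type zebrafish embryos were exposed statically in sealed, foil-covered plates at 28C until 120 hpf, with 0.64% (vol/vol) DMSO final. Otic vesicle malformation was scored present/absent by brightfield microscopy, with DMSO as baseline.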

[5] = Tanguay_ZF_120hpf_PE_legacy: (Legacy) Oregon State University Tanguay Lab 120 Hour Post-fertilization zebrafish Assay for Pericardial Edema (AID 2283640);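 on AC50: potency for increased incidence of pericardial edema versus DMSO baseline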
Summary of the method: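 Zebrafish larvae are exposed from early development to 120 hpf at 28C, with 0.64% DMSO final. Each surviving larva receives a yes/no pericardial edema call by brightfield imaging, analysed relative to the DMSO baseline.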

[6] = Tanguay_ZF_120hpf_BRAI_legacy: (Legacy) Oregon State University Tanguay Lab 120 Hour Post-fertilization zebrafish Assay for Brain Malformation (AID 2283641)
Summary of the method: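 Static exposure of staged wild-type embryos until 120 hpf, kept at 28C with light excluded and final DMSO of 0.64% (vol/vol). Presence or absence of brain malformation was noted under brightfield; mortality precluded scoring.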

[7] = Tanguay_ZF_120hpf_SOMI_legacy: (Legacy) Oregon State University Tanguay Lab 120 Hour Post-fertilization zebrafish Assay for Somite Malformation (AID 2283647)
Summary of the method: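 Somitogenesis defects are recorded as binary calls in whole larvae at 120 hpf after continuous static chemical exposure starting at 6 hpf in dechorionated 5D embryos. DMSO serves as negative control and baseline.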

[8] = Tanguay_ZF_120hpf_PFIN_legacy: (Legacy) Oregon State University Tanguay Lab 120 Hour Post-fertilization zebrafish Assay for Pectoral Fin Malformation (AID 2283648);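 further: each larva judged yes or no for fin defect by brightfield with dead larvae skipped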
Summary of the method: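 Dechorionated Tropical 5D wild-type zebrafish embryos, one per well, statically exposed from 6 to 120 hpf at 28C with 0.64% DMSO final. Pectoral fin malformation scored present/absent by brightfield at 120 hpf; not scored in dead embryos.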

[9] = Tanguay_ZF_120hpf_CFIN_legacy: (Legacy) Oregon State University Tanguay Lab 120 Hour Post-fertilization zebrafish Assay for Caudal Fin Malformation (AID 2283649)
Summary of the method: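 Single dechorionated 5D wild-type embryos are dosed at 6 hpf (final DMSO 0.64%) and held statically at 28C. Caudal fin malformation is recorded as present or absent at 120 hpf under brightfield, excluding dead embryos.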

[10] = Tanguay_ZF_120hpf_PIG_legacy: (Legacy) Oregon State University Tanguay Lab 120 Hour Post-fertilization zebrafish Assay for Pigmentation Malformation (AID 2283650)
Summary of the method: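 Dechorionated Tropical 5D wild-type embryos, one per well from 6 hpf, statically exposed at 28C in the dark until 120 hpf, 0.64% DMSO final. Pigmentation scored present/absent by brightfield microscopy; dead embryos not scored; fitted versus DMSO.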

[11] = Tanguay_ZF_120hpf_CIRC_legacy: (Legacy) Oregon State University Tanguay Lab 120 Hour Post-fertilization zebrafish Assay for Circulatory Malformation (AID 2283651)
Summary of the method: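 Tropical 5D wild-type embryos, dechorionated with pronase at 4 hpf, were placed singly in wells at 6 hpf and exposed statically at 28C to 120 hpf (0.64% DMSO final). Circulatory malformation was scored present/absent by brightfield microscopy.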

[12] = Tanguay_ZF_120hpf_SWIM_legacy: (Legacy) Oregon State University Tanguay Lab 120 Hour Post-fertilization zebrafish Assay for Swim Bladder Malformation (AID 2283654);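 further: swim bladder malformation in each larva scored yes or no under brightfield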
Summary of the method: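 Dechorionated wild-type Tropical 5D zebrafish embryos, one per well from 6 hpf, were statically exposed at 28C until 120 hpf in 0.64% DMSO. Swim bladder malformation scored as present/absent by brightfield microscopy; not scored in dead larvae.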

[13] = Tanguay_ZF_120hpf_TRUN_legacy: (Legacy) Oregon State University Tanguay Lab 120 Hour Post-fertilization zebrafish Assay for Truncated Body (AID 2283655)
Summary of the method: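 Single dechorionated zebrafish embryos received test chemical from 6 hpf in 0.64% DMSO, kept at 28C. At 120 hpf, brightfield inspection noted any truncated body.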

[14] = system: Thyroperoxidase (TPO), gene 54314; test: CCTE_Simmons_AUR_rTPO: CCTE's Amplex UltraRed Assay for Thyroperoxidase (TPO) Inhibition, Simmons Lab (AID 2283662);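 on AC50: potency for loss of signal meaning inhibition of peroxidase activity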
Summary of the method: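 Rat thyroid microsomes (5 ug protein) were incubated with test compound (8 concentrations, 5 nM–87.5 uM final, 0.5% DMSO), 25 uM Amplex UltraRed and 300 uM H2O2 in 200 mM phosphate buffer for 30 min at 37C in the dark; fluorescence read at 544/590 nm.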

[15] = CCTE_Simmons_CellTiterGLO_HEK293T: Viability Assessment in CCTE's Assays for Thyroperoxidase (TPO) Inhibition, Simmons Lab (AID 2283665);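 on AC50: cells exposed to compound for 24 h before readout; actives reduce ATP signal below DMSO vehicle meaning cytotoxicity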
Summary of the method: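 HEK293T cells in DMEM with 1% FBS were dosed with 8 concentrations (5 nM–87.5 uM final, 0.5% DMSO) for 24 hr at 37C; ATP content was read by CellTiter-Glo luminescence, loss-of-signal versus DMSO, three biological replicates.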

[16] = Tanguay_ZF_120hpf_NC_legacy: (Legacy) Oregon State University Tanguay Lab 120 Hour Post-fertilization zebrafish Assay for Notochord and Tail Malformation (AID 2283656)
Summary of the method: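 Dechorionated 5D zebrafish, 1/well from 6 hpf; static exposure to 120 hpf, 28C, sealed, dark; final DMSO 0.64% v/v. NC scored binary (present/absent); dead embryos not scored. Fit vs DMSO baseline, gain direction.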

Measured: AC50

CC(C)(O)c1coc(S(=O)(=O)NC(=O)Nc2c3c(cc4c2CCC4)CCC3)c1
active: [14] 7.6 µM | [15] 22.4 µM
not listed: [16]
inactive: all other assays above

CCn1nc(Cc2ccccc2)cc1C1CCN(C[C@H]2C[C@H](N(C)[C@@H](C(=O)O)C(C)C)C[C@@H]2c2cccc(F)c2)CC1
active: [14] 30.7 µM | [15] 42.8 µM
not listed: [13]
inactive: all other assays above

CC/C(=C\C(=N/O)C(N)=O)C(C)[N+](=O)[O-] (stereo not drawn)
active: [14] 26.3 µM
not listed: [13]
inactive: all other assays above

CCOC(=O)CC(CC(=O)OCC)(OC(C)=O)C(=O)OCC
not listed: [13] | [14] | [15] | [16]
inactive: all other assays above

Cn1c(=O)cc(Oc2ccc(F)cc2F)c2cnc(NCC(C)(C)O)nc21
active: [5] 10.3 µM
not listed: [13] | [14] | [15]
inactive: all other assays above

CC(C)=CCC/C(C)=C/CO
active: [9] 31.6 µM
not listed: [14] | [15]
inactive: all other assays above

C[C@](N)(Cc1ccc(O)c(O)c1)C(=O)O
active: [14] 0.696 µM | [15] 39.8 µM
inactive: all other assays above

COC(=O)c1ccccc1O
not listed: [14] | [15]
inactive: all other assays above

CC(C)CCO
not listed: [13] | [14] | [15]
inactive: all other assays above

O=C(OC[C@H]1O[C@@H](OC(=O)c2cc(O)c(O)c(OC(=O)c3cc(O)c(O)c(O)c3)c2)[C@H](OC(=O)c2cc(O)c(O)c(OC(=O)c3cc(O)c(O)c(O)c3)c2)[C@@H](OC(=O)c2cc(O)c(O)c(OC(=O)c3cc(O)c(O)c(O)c3)c2)[C@@H]1OC(=O)c1cc(O)c(O)c(OC(=O)c2cc(O)c(O)c(O)c2)c1)c1cc(O)c(O)c(OC(=O)c2cc(O)c(O)c(O)c2)c1
active: [14] 1.03 µM | [15] 1.41 µM
inactive: all other assays above

CCC(C)(C)C(=O)O[C@H]1C[C@@H](C)C=C2C=C[C@H](C)[C@H](CC[C@@H]3C[C@@H](O)CC(=O)O3)[C@H]21
active: [1] 0.737 µM | [2] 0.796 µM | [3] 0.766 µM | [4] 0.747 µM | [5] 0.64 µM | [6] 0.645 µM | [8] 0.652 µM | [10] 0.666 µM | [14] 43.8 µM | [15] 43.8 µM
inactive: [7] | [9] | [11] | [12] | [16]

Fc1ccccc1[C@@H](F)COC1CCC(Nc2ncnc3[nH]ncc23)CC1 (stereo partly drawn)
active: [3] 38 µM | [5] 34.9 µM
not listed: [13] | [14] | [15]
inactive: all other assays above

CCNc1ccccc1
inactive: all assays above

CCCN(C1CCN(C(=O)C2CCNCC2)CC1)[C@@H]1CCc2ccc(OC)cc2C1
active: [15] 18.2 µM
inactive: all other assays above

Oc1ccc2c(c1)-c1ccccc1C2
active: [1] 48 µM | [2] 39.3 µM | [3] 37.7 µM | [5] 34.5 µM | [7] 49.1 µM | [8] 36 µM | [9] 35.1 µM | [10] 41 µM | [14] 10.6 µM | [15] 60.1 µM
inactive: [4] | [6] | [11] | [12] | [13] | [16]

CC(C)CCCCCCCOC(=O)CCCCC(=O)OCCCCCCCC(C)C
not listed: [14] | [15]
inactive: all other assays above
